This is a sample that favours compounds with a hit; in the whole collection about 2.8% have one here.
WRN helicase inh = WRN helicase (human) inhibition; Potency, µM (titrated, usually from 114 µM), for inactives: top-dose activity change, negative = inhibition, hits mostly inhibitors; Q14191; 360,000 compounds, 0.46% hits; WRN helicase unwinding, fluorescent forked duplex, kinetic; note: potency is the fitted concentration of half-maximal effect; % is set by controls: 0 for no effect and ±100 for the full control effect; nearly all actives have a fitted effect of over 55% in size
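Fluorescence dequenching readout, ex 525 nm/em 598 nm, kinetic mode: forked duplex DNA (100 nM final) with adjacent fluorophore and quencher unwound by WRN (20 nM final) with 2 mM ATP. Compound preincubation 15 min, room temperature.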
Pol beta inh = DNA polymerase beta (human) inhibition. P06746. Pol beta primer extension/strand displacement, fluorescence kinetic. Potency, µM (top dose mostly 114 µM), for the others: top-dose activity change, negative = inhibition, hits mostly inhibitors. 340,000 compounds, 1.3% hits. AID 485314; note: potency is the fitted concentration of half-maximal effect; % is set by controls: 0 for no effect and ±100 for the full control effect
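Kinetic readout of DNA synthesis with strand displacement by Pol beta. Compound and 10 nM enzyme sit 15 min at room temperature; 50 nM substrate starts the reaction, read immediately and at 10 min.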
Pol kappa inh = inhibitors of human DNA polymerase kappa; Q9UBT6; purified Pol kappa, fluorescent DNA synthesis assay, 10 min; Potency, µM (doses to about 107 µM), for the others: at the highest dose activity, negative = inhibition, hits mostly inhibitors; 400,000 compounds, 0.53% hits; AID 588579; note: potency is the fitted concentration of half-maximal effect; % is set by controls: 0 for no effect and ±100 for the full control effect
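Fluorescent qHTS in 1536-well format: enzyme (10 nM) and compound sat 15 min at room temperature before 50 nM substrate (final) was added. Signal taken at 0 and 10 min; no-enzyme buffer wells were negative controls.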
PI5P4K alpha inh = inhibitors of human PI5P4K alpha. P48426. PI5P4Kalpha enzyme, ADP-Glo luminescence, 60 min; hits give low values. max response, %. 330,000 compounds, 1.2% hits. AID 652105; active = max response of -50% or lower; inconclusive = between -30% and -50%; inactive = -30% or higher; note: value at the top dose of about 77 µM; % is set by controls: 0 for no effect and ±100 for the full control effect
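Human PI5P4Kalpha with substrate in 0.038 M HEPES pH 7.4, 0.28 mM EGTA, 0.1% CHAPS, 5% DMSO; reaction started with 5 microM ATP (final), 60 min at room temperature. ADP formed read by ADP-Glo luminescence.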
POLI inh = inhibitors of human DNA polymerase iota | Pol iota fluorescent replication assay, 10 min | Potency, µM (doses to about 115 µM), for the others: top-dose activity, negative = inhibition, usual class: inhibitors | 390,000 compounds, 1% hits | Q9UNA4; note: potency is the fitted concentration of half-maximal effect
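Pol iota at 10 nM preincubated 15 min with compounds at room temperature; reaction started with fluorescent substrate, 50 nM final. Fluorescence read kinetically at 0 and 10 min; buffer-only wells as negative control.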
Pol eta inh = blocks human DNA polymerase eta activity | Potency, µM (titrated, usually from 114 µM), for the others: at the highest dose activity change, negative = inhibition, most hits filed as inhibitors | Q9Y253 | recombinant Pol eta, fluorescent DNA replication assay | 390,000 compounds, 1.2% hits | AID 588591; note: potency is the fitted concentration of half-maximal effect; % is set by controls: 0 for no effect and ±100 for the full control effect
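Fluorescent replication assay: 50 nM final substrate added after a 15 min room-temperature compound preincubation with 10 nM enzyme. Signal taken at 0 min and again at 10 min.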
ADP-Glo interf = ADP-Glo luciferase interference, PI5P4K counter-screen. shares compounds with PI5P4K alpha inh. ADP-Glo detection counter-screen, luciferase luminescence, no enzyme. Potency, µM (highest dose often 76.9 µM), without a hit: at the top dose activity change, negative = inhibition, most hits filed as inhibitors. 1,100 tested, under 10 active. AID 743285
An asterisk follows results filed as active; ? = inconclusive; . = no result shown; ! = repeats disagree; [ ] = another dose, or the depositor's remark. Unless noted, calls come from the whole dose curve; as a rule, active = well fitted curve in the direction sought with a large enough effect; inconclusive = small, poorly fitted or top-dose-only effect, or another doubt; inactive = no such curve, though single readings can be large; an effect the other way counts as inactive or inconclusive.

SMILES	WRN helicase inh	Pol beta inh	Pol kappa inh	PI5P4K alpha inh	POLI inh	Pol eta inh	ADP-Glo interf
CCN(CC(=O)NC(C)(C)C)Cc1cc(=O)n2c(-c3ccccc3)csc2n1	-17%	?	-42%	-74*	45µM*	?	3%
O=C(O)c1[nH]c2ccc(Cl)cc2c1CC(=O)N1CCN(c2ccccc2)CC1	-28%	?	0%	11	-7%	-3%	.
O=C1Nc2ccc(S(=O)(=O)NCc3ccccn3)c3cccc1c23	?	1%	?	-60*	50µM*	20µM*	-8%
CC1=C/C(=C(\c2ccc(O)c(C)c2)c2ccccc2S(=O)(=O)O)C=CC1=O	17%	?	-5%	-21	40%	-7%	.
CCCCC1Cc2[nH][nH]c(=O)c2C(c2ccc(F)cc2)O1 (stereo unspecified)	-13%	.	.	-51*	.	.	-2%
COc1ccc(CNC(=O)c2cnn(-c3ccc(C)cc3)c2-n2cccc2)cc1OC	.	10%	-17%[60.1 µM]	.	-9%	-15%	.
COc1cccc(CNC(=O)COC(=O)c2c(C)nn(-c3ccccc3)c2Cl)c1	-27%	.	-32%	-59*	?	13µM*	6%
Cc1ccccc1NC(=O)Cc1nc(COC(=O)c2ccc(NC(N)=O)cc2)cs1	-6%	.	-10%	-56*	36%	?	-3%
Cn1cc(CNC(=O)c2cc(-c3ccccc3)nc3ccc(Br)cc23)cn1	4%	6%	-5%	-3	111%	-20%	.
C[C@H]1CN([C@@H](C)CO)C(=O)CCCn2nncc2CO[C@H]1CN(C)C(=O)NC1CCCCC1	4%	.	.	-7	.	-20%	.
CC(C)(C)n1nnnc1SCC(=O)Nc1nn(-c2ccccc2)nc1C(N)=O	2%	?	-10%	-58*	120%	-19%	-2%
O=C(CSc1nc2[nH]c(=O)cc(O)c2s1)Nc1ccc(Br)cc1	-1%	.	-3%	-52*	?	-24%	-1%
COc1ccc(N2CSC3=C(C#N)C(c4ccc(OC)c(OC)c4)CC(=O)N3C2)c(OC)c1 (stereo unspecified)	10%	28%	-39%	-53*	?	-13%	-18%
CCOc1cc(/C=C2\NC(=S)N(C)C2=O)ccc1OCc1ccc(C(=O)O)cc1	-16%	3%	5%	-5	-23%	?	.
O=C(Nc1cccc(Nc2ccccc2)c1)c1cnn2c1NC(=C1CC1)C=C2C(F)F	.	.	-14%	.	11%	.	.
COc1ccc(O)c(/C=C2/SC(=S)N(Cc3ccccc3)C2=O)c1	-12%	-10%	-9%	-9	-16%	-23%	.
Cc1cc(-c2csc(N)n2)c(C)n1CCC(C)C	-23%	-1%	-27%	-64*	?	-5%	-7%
Cc1ccc(CNC(=O)CSc2ncccn2)cc1	-15%	-16%	?	?	?	-99%	3%
O=C(Nc1ccc(O)c2c(=O)cc(-c3ccccc3Cl)oc12)c1ccc(Cl)c(Cl)c1	0%	-13%	17%	0	?	0%	-6%
O=C(COc1ccccc1Cl)c1ccc[nH]1	-11%	11µM*	-21%	-51*	?	-18%	-1%
CC(=O)Nc1cccc(NC(=O)COC(=O)CO/N=C(\C)c2ccc3c(c2)OCO3)c1	-6%	-15%	-16%	4	96%	-16%	.
O=S(=O)(Nc1nccs1)c1cc(Cl)ccc1Cl	-12%[57.1 µM]	-2%	0%	-51*	?	25µM*	-1%
